Among all 370,000 compounds or so, about 3,700 (1%) were called active. This is one part of a sample in which actives are shown more often than they occur.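 The calls were made as follows: active = activation above the mean over all tested compounds plus 3 SD (cut at about 0.9% in these data); inactive = the rest.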
What follows are compounds tested on Nuclear hormone receptor DAF-12 (Strongyloides stercoralis) (assay: S. stercoralis DAF-12 nuclear receptor activators, primary screen, cell-based, luminescence, HEK293, GRIP1 co-expression, lit1-tk-luc (AID 652126;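 also: 0% = DMSO-only wells and 100% = 3 µM delta7-dafachronic acid wells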)). Conditions: HEK293 ssDAF-12/GRIP1 lit1-tk-luc reporter, at 6.8 µM, active compounds read high, % of 3 µM dafachronic acid response.

activation, active:
Cc1ccc(-n2cc3ccc([N+](=O)[O-])cc3n2)cc1 1.77%
Cc1cccc(-n2c(O)c(C=Nc3ccccc3N)c(=O)[nH]c2=O)c1 1.8%
Cc1csc(NC(=O)Nc2ccccc2[N+](=O)[O-])n1 2.54%
COc1cccc(CNC(=O)C2CCCN(c3nc4ccccc4o3)C2)c1OC (configuration not stated) 1.04%
Cc1cccc(/C(N)=N/OC(=O)c2ccccc2Cl)c1 1.96%
Cc1cc(N=Nc2ccc3ccccc3c2)ccc1O 1.92%
Cc1ccc(C2=Nc3c(ccc4ccccc34)C(c3ccncc3)=NN2)cc1 1.33%
c1ccc(C2=Nc3cccc4cccc(c34)N2)cc1 1.19%
COc1ccc(C(=O)NCc2ccccc2C)cc1S(=O)(=O)NC1CCCC1 0.92%
CC(C)C(=O)Nc1ccc2c(c1)oc1ccccc12 1.28%
Fc1ccccc1-c1cc2cc3c(cc2cn1)OCO3 0.96%
CCOC(=O)CSc1nc(C)cc2c1C(=O)OC2 1.04%
Cc1ccc2nc(-c3ccccc3)c(CC3CCCCC3)n2c1 1.3%
c1ccc(Cc2c(-c3ccco3)nc3c4ccccc4ccn23)cc1 3.52%
Cc1noc(C)c1/C=N/Nc1ccc2ccccc2n1 1.61%
NC(=O)Nc1ccccc1C(=O)NCCc1ccccc1 1.06%
O=C(C1CCN(S(=O)(=O)c2cnc[nH]2)CC1)N1CCN(Cc2ccc3c(c2)OCO3)CC1 1.02%

activation, inactive:
Cc1ccc(-n2c(SCC(=O)Nc3cccc4ccccc34)nnc2-c2ccco2)cc1 -0.86%
COc1ccccc1NC(=O)c1c(Br)cnn1C -1.57%
Cc1ccc(C(=O)N(Cc2ccccn2)CC2CCCO2)cc1 (configuration not stated) -0.96%
CCOC(=O)[C@@]12CCC3=C1N(CCC3)C(=O)[C@H](CC(=O)N1CCN(C(=O)c3ccco3)CC1)C2 -0.8%
CCOC(=O)N1CCN(C(=O)C[C@H]2C[C@@]3(C(=O)OC)C(=C[C@H](C(C)(C)C)O[C@@H]3C)N(Cc3ccc(Cl)cc3Cl)C2=O)CC1 -1.86%
O=C(CCS(=O)(=O)c1ccccc1)Nc1ccc(Cl)c(Cl)c1 -1.34%
Cc1ccc(CN2CCCCC(NC(=O)C3CCCCC3)C2=O)cc1 (configuration not stated) -0.73%
C=CCn1c(SCC(=O)/C(C#N)=C(\C)N)nc2sc(C)c(C)c2c1=O -1.37%
O=C(Nc1ccccc1C(=O)N1CCOCC1)c1ccc(Cl)cc1 -1.32%
O=C(NC1CCC1)c1ccc(C#Cc2cccc(F)c2)c[n+]1[O-] -1.07%
Cc1cc(=O)[nH]c(SCC(=O)Nc2ccc(Cl)cc2C)n1 -1.2%
COc1ccccc1Cc1c(-c2ccc(Cl)cc2)nc2c3ccccc3ccn12 0.62%
Cc1ccc(NC(=S)NNC(=O)CSc2nnc(SCc3ccccc3Cl)s2)cc1 -1.2%
COc1cccc(NS(=O)(=O)c2ccc(-c3coc(C)n3)cc2)c1 -0.73%
CC(C)CNc1cccc2c1S(=O)(=O)N(Cc1cn(Cc3ccccc3C(F)(F)F)nn1)Cc1ccccc1O2 -0.93%
COc1ccc(S[C@]2(C(=O)N(C)C)CC(=O)N(c3ccc(OC)cc3)[C@@H]2c2ccc(OC)cc2)cc1 -1.42%
Cc1cc(S(=O)(=O)N2CCOCC2)ccc1OCC(=O)Nc1cccc(C(F)(F)F)c1 -1.62%
O=C(c1ccccc1)c1cc(-c2ccccn2)c(N2CCOCC2)s1 -1.53%
Cc1nc2ccc(NC(=O)C3CCCCC3)cc2s1 -1.51%
O=C(OCC#CCSc1nnc(-c2ccco2)o1)c1ccc(F)cc1 -0.22%
O=C(CCCCCN1C(=O)C2C3C=CC(C3)C2C1=O)Nc1ccccn1 (configuration not stated) -1.93%
C=CCN(C)CC#Cc1ccccc1 -0.95%
CCN(CC)c1nc(-c2ccccc2)cc(C(F)(F)F)c1C#N -0.98%
O=S1(=O)c2ccc(N3CCN(Cc4ccccc4F)CC3)cc2Oc2ccccc2CN1Cc1cn(Cc2ccc(Cl)cc2)nn1 -1.5%
N#Cc1ccc(C2N=C(c3ccccc3)NO2)cc1 (configuration not stated) 0.03%
COCc1ccc(C(=O)N2CCc3c([nH]c4ccccc34)C2c2ccccn2)s1 (configuration not stated) -2.05%
Cc1sc2nc(SCC(=O)c3ccc(O)c(O)c3)n(Cc3ccco3)c(=O)c2c1C -1.42%
CC1CCN(c2ccc(C(=O)O)cc2NS(=O)(=O)c2ccc(Br)s2)CC1 -1.7%
CN(C)CCNC(=O)Cc1ccc([N+](=O)[O-])cc1 -0.65%
C=CCN(C(=O)[C@@H](CCCC)[C@@H](O)c1ccc(Cl)cc1)c1ccccc1 -1.08%
COC(=O)C12C=C3CC(c4ccccc4)=C3C(=O)N1Cc1[nH]c3ccccc3c1C2 (configuration not stated) -1.07%
COc1ccc(-c2csc(C(O)c3cccc(Cl)c3)n2)cn1 (configuration not stated) -1.06%
CCC1C(=O)c2ccccc2N(C)C1=O (configuration not stated) -0.91%
O=S(=O)(c1ccc(Br)cc1)c1nc(-c2ccccc2)oc1N1CCOCC1 -0.79%
CC(NC(=O)c1ccccc1SCC(=O)N1CCCC1)c1ccccc1 (configuration not stated) -0.47%
CCOC(=O)CC1(NC(=O)c2cc(COc3cncc(Cl)c3)on2)CCCCC1 -1.57%
COc1ccnc(C(=O)N2CCC(Oc3cccnc3)CC2)c1 -1.55%
C=CCN1C(=O)[C@@H](CC(=O)NCCCCc2ccccc2)[C@]2(C(=O)OCC)CCCCC/C=C/12 -1.06%
CCC(C)(C)NC(=O)CN(C(=O)CCC(=O)Nc1cc(C)ccn1)c1ccc2c(c1)OCCO2 -1.73%
CCOC(=O)c1c(NC(=S)Nc2ccccc2)sc2c1CCN(C)C2 -1.34%
CCOC(=O)[C@@]12CN(C(=O)OC(C)(C)C)CC=C1N(Cc1ccc(OC)cc1)C(=O)[C@H]2CC(=O)NCc1ccc(OC)c(OC)c1 -0.75%
COc1ccccc1Cc1c(-c2ccc(F)cc2)nc2ccc(C)cn12 0.07%
CCOc1ccc(N2CC(C(=O)N/N=C/c3sccc3C)CC2=O)cc1 (configuration not stated) -1.57%
c1ccc(C2c3[nH]c4ccccc4c3CCN2Cc2cccn2-c2cccnc2)nc1 (configuration not stated) -1.17%
O=C(NC1CCC1)c1ccc(C#CC2CC2)cn1 0.89%
CCOC(=O)[C@]12CCCC3=C1N(CCC3)C(=O)[C@@H](CC(=O)NCc1cccs1)C2 -1.02%
O=C(Nc1nc2ccc(Cl)cc2s1)c1cc(-c2ccc(Cl)cc2)nc2ccccc12 0.48%
COc1ccc(/C=C2\CC3(OC(C)=O)CCCN2C3)cc1 (configuration not stated) -1.25%
O=C(COc1ccccc1Cl)Nc1ccccc1C(=O)NC1CC1 -0.61%
COC(=O)c1cccc(Cn2ccc3ccc(-c4ccc5ccn(C(=O)C6CCCCC6)c5c4)cc32)c1 -1.1%
CCOC(=O)[C@]12CCCC=C1N(CCCOC)C(=O)[C@@H]2CC(=O)N1CCOCC1 -1.03%
CCOC(=O)c1csc(NC(=O)C2CCCN(S(=O)(=O)c3ccc(Cl)s3)C2)n1 (configuration not stated) -2.1%
CC(=O)N1CCCN(C2=Nc3ccccc3Sc3ccccc32)CC1 -1.69%
CCOC(=O)CSc1ncc(-c2cccc(Cl)c2)cn1 -1.41%
CC(=O)OCCN1CCCC12CCC(c1ccccc1)CC2 (configuration not stated) -0.84%
Cc1c(C(N)=O)sc2ncn(CCOc3ccccc3)c(=O)c12 -2.14%
O=C(O)c1n[nH]nc1-c1ccccc1 -1.32%
COC(=O)c1sccc1N/N=C(\C)c1ccc(F)c(Cl)c1 -1%
O=C(NCCCc1ccccc1)[C@H](Cc1ccccc1)NC1(C(=O)NCCc2c[nH]c3ccccc23)CCC1 -0.89%
CCCCOCCCNC(=O)C[C@H]1C[C@@]2(C(=O)OC)C(=C[C@H](COCc3ccccc3)O[C@@H]2C)N(Cc2cccc3ccccc23)C1=O -1.25%
O=S(=O)(c1ccc(OCC(O)CN2CCN(c3ccccc3Cl)CC2)cc1)N1CCOCC1 (configuration not stated) -1.31%
C=C(C)C1CC23C(=O)C4(C(=O)c5ccccc5)C[C@@]5(C)CCC(CC2C1(C)C)(C4=O)C35OC (some centres not stated) -1.03%
O=C(CN1C(=O)C2C3C=CC(C3)C2C1=O)Nc1nc(-c2ccccn2)cs1 (configuration not stated) 0.32%
Cc1ccc(-c2nnc(-n3nnc4ccccc43)c3ccccc23)cc1 -1.26%
COc1ccc([C@H]2CC(=O)C=C(c3ccc(C)cc3)C2)cc1 -0.86%
COc1ccc2c(C(C)c3ccc(N)cc3)cn(C)c2c1 (configuration not stated) -0.41%
CC(C)(COC(=O)Nc1ccccc1)COC(=O)Nc1ccccc1 -0.77%
O=C(Nc1cccc(Cl)c1)c1cncn1-c1ccc(F)cc1 -1.04%
COc1cccc(/C=C/C(=O)Nc2ccc3c(c2)OCCO3)c1 -0.84%
CCc1ccc(NC(=O)CC2C(=O)NCCN2C(=S)Nc2ccccc2)cc1 (configuration not stated) -1.42%

— PubChem BioAssay AID652126 (The Scripps Research Institute Molecular Screening Center, 2013)
